Results filed as inconclusive are left out. Values without a mark were called inactive. Calls of active or inactive are those of the source. The call rests on the fitted dose curve.
Target: Cytochrome P450 1A2 (Homo sapiens) (UniProt P05177)
Experiment: p450-cyp1a2 (AID 410);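 on activity change, negative = inhibition: -100% = full effect of reference inhibitor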
Conditions: recombinant CYP1A2, luciferin-ME demethylation, luminescence; series mostly up to 57 µM; activity change, negative = inhibition: at the top concentration
Method: The P450 gene superfamily is involved in metabolism and the clearance of xenobiotics. This assay used human CYP1A2 to measure the demethylation of luciferin 6' methyl ether (Luciferin-ME; Promega-Glo) to luciferin. The luciferin is then measured by luminescence after the addition of a luciferase detection regeant. Luciferin-ME concentration in the assay was equal to its Km for CYP1A2.
NCGC Assay Protocol Summary:
Two uL of enzyme and substrate mix (final concentrations: 20nM CYP1A2, 100uM Luciferin-ME, 100mM KPO4) were dispensed into a white, solid bottom 1536-well microtiter plate. 23nL of compound was transferred by a pin tool. The plate was incubated at room temperature for 10 min. Two uL of an NADPH regeneration solution (Promega supplied reagent) was dispensed and the reaction was allowed to continue for 60 min at room temperature. Then the reaction was stopped by reconstituted detection reagent. After another 20 min of incubation the plate was read on the ViewLux (Perkin Elmer) at 60 sec exposure and 2x2 binning. This protocol was carried out with Promega-Glo reagents and further information can be found at http://www.promega.com/tbs/tb325/tb325.pdf. Data were normalized to the to AC100 inhibition (57 uM furafylline).
Potency means the concentration at half of the fitted maximal effect.

Chain of Cytochrome P450 1A2 (Homo sapiens) (P05177 whole entry, looked up): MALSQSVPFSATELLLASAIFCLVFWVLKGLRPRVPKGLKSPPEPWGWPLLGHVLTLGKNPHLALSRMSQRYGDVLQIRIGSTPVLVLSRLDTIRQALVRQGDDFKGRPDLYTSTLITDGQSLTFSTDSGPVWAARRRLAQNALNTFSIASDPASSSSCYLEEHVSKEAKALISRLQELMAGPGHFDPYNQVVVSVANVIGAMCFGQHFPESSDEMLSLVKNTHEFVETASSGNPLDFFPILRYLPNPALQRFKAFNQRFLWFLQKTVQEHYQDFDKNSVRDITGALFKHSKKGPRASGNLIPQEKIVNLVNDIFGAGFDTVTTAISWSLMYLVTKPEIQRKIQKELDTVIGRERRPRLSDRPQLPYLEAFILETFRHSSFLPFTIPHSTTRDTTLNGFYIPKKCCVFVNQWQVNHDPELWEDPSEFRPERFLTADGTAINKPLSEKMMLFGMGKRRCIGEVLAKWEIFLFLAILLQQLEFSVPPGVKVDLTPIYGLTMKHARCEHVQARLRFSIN

| SMILES | Potency | activity change, negative = inhibition |
| --- | --- | --- |
| CN1CCN(c2ncc3nc(-c4cccs4)c(=O)n(CCc4ccccc4)c3n2)CC1 | 2.51 µM (active) |  |
| CN(Cc1ccco1)c1cc(-c2ccc3c(c2)OCO3)ncn1 | 0.501 µM (active) |  |
| O=S(=O)(O)C1CCNCC1 |  | 7.7% |
| COc1ccc(Oc2ncc3nc(CCc4ccccc4)c(=O)n(CCC#N)c3n2)cc1 | 6.31 µM (active) |  |
| O=c1c(CCc2ccccc2)nc2cnc(N3CCNCC3)nc2n1-c1ccccc1 | 15.8 µM (active) |  |
| Cc1cnc(CNc2ncnc3ccc(-c4ccccc4C)cc23)cn1 | 6.31 µM (active) |  |
| O=c1ccc2cc3ccoc3cc2o1 | 0.0316 µM (active) |  |
| COc1ccc2[nH]cc(CCNc3ncnc4ccc(-c5cccc(C#N)c5)cc34)c2c1 | 2.51 µM (active) |  |
| COCCn1c(=O)c(-c2cccs2)nc2cnc(N3CCNCC3)nc21 | 3.98 µM (active) |  |
| c1ccc(NN(Cc2cnccn2)c2ccccc2)cc1 | 2 µM (active) |  |
| COc1ccc(Oc2ncc3nc(-c4cccc(C#N)c4)c(=O)n(CCC#N)c3n2)cc1 | 25.1 µM (active) |  |
| COc1cccc(Cn2c(=O)cnc3cnc(Nc4cccc(OC)c4)nc32)c1 | 3.98 µM (active) |  |
| N#Cc1c(-c2ccccc2)no[n+]1[O-] | 0.398 µM (active) |  |
| CC(C)=CCc1c(O)cc(O)c2c1O[C@H](c1ccccc1)CC2=O | 0.316 µM (active) |  |
| COc1ccc2[nH]cc(CCNc3ncncc3-c3ccccc3OC)c2c1 | 2.51 µM (active) |  |
| N#CCCn1c(=O)c(-c2cccc(C#N)c2)nc2cnc(Oc3cccc(Cl)c3)nc21 |  | -17.1% |
| Cc1ncc(COP(=O)(O)O)c(C)c1O |  | -20.3% [at 11.4 µM] |
| COc1cccc(Cn2c(=O)c(CCc3ccccc3)nc3cnc(N4CCN(C)CC4)nc32)c1 | 15.8 µM (active) |  |
| CCNc1ncc2nc(CCc3ccccc3)c(=O)n(CCC#N)c2n1 | 3.98 µM (active) |  |
| O=C(c1cnccn1)N1CCC[C@@]2(CCN(c3cccc(-c4ccccc4)c3)C2)C1 | 25.1 µM (active) |  |

| SMILES | Potency | activity change, negative = inhibition |
| --- | --- | --- |
| CN1CCN(c2nc(-c3ccoc3)nc3ccccc23)CC1 | 1.26 µM (active) |  |
| COc1ncc2nc(CCc3ccccc3)c(=O)n(-c3ccccc3)c2n1 | 12.6 µM (active) |  |
| COc1ccc(Oc2ncc3nc(C)c(=O)n(Cc4cccs4)c3n2)cc1 | 10 µM (active) |  |
| O=c1c(CCc2ccccc2)nc2cnc(Oc3ccccc3)nc2n1C1CC1 | 7.94 µM (active) |  |
| COc1ccc(-c2nc3cnc(Oc4cccc(Cl)c4)nc3n(C[C@H]3CCCO3)c2=O)cc1 | 5.01 µM (active) |  |
| COc1ncc2nc(-c3cccs3)c(=O)n(CCC#N)c2n1 | 6.31 µM (active) |  |
| CN1CCN(c2ncc3nc(-c4ccccc4)c(=O)n(Cc4cccs4)c3n2)CC1 | 15.8 µM (active) |  |
| CS(=O)(=O)Nc1cccc(-c2nc(Nc3ccncc3)c3ccccc3n2)c1 | 0.631 µM (active) |  |
| COc1cccc(Nc2ncc3nc(-c4ccc(F)cc4)c(=O)n(CCC#N)c3n2)c1 | 3.98 µM (active) |  |
| COc1ccc(-c2nc3cnc(N4CCN(C)CC4)nc3n(CCc3ccccc3)c2=O)cc1 |  | -5.9% |
| CN(C)c1ccc(-c2nccc(Nc3ccc(F)cc3)n2)cc1 | 0.501 µM (active) |  |
| COc1ccc(-c2oc3ccc(C)cc3c(=O)c2O)cc1OC | 0.251 µM (active) |  |
| COc1ccc(-n2c(=O)c(CCc3ccccc3)nc3cnc(OC)nc32)cc1 | 15.8 µM (active) |  |
| Cc1ccccc1-c1ccc2ncnc(-n3ccnc3)c2c1 | 0.794 µM (active) |  |
| CN(C)Cc1ccccc1-c1ccc2ncnc(N(C)C)c2c1 | 12.6 µM (active) |  |
| O=c1cnc2cnc(Oc3ccccc3)nc2n1Cc1cccs1 | 7.94 µM (active) |  |
| O=C(c1ccco1)N1CCC2(CC1)CN(c1cccc(-c3ccccc3)c1)C2 | 7.94 µM (active) |  |
| Cc1cnc(CNc2ncnc3ccc(-c4ccccc4Cl)cc23)cn1 | 6.31 µM (active) |  |
| COc1ccccc1-c1ccc2ncnc(N3CCOCC3)c2c1 | 0.631 µM (active) |  |
| CCNc1ncc2nc(C)c(=O)n(CCc3ccccc3)c2n1 | 1.58 µM (active) |  |

Reference: PubChem BioAssay (NCATS)
